This is a sample that favours compounds with a hit; in the whole collection about 19% have one here.
HT1080 IDH1KD tx: toxicity to HT-1080 IDH1 knockdown cells (counter line). 360,000 compounds, 2% hits. Potency, µM (doses to about 46.1 µM), without a hit: at the highest dose activity, negative = toxicity, hits mostly cytotoxic. HT-1080 IDH1 knockdown viability, ATP luminescence, 48 h;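 note: potency is the fitted concentration of half-maximal effect; 0% = DMSO wells and -100% = cell-free medium wells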
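Assay cells: HT-1080 with IDH1 knockdown, 750 per well, RPMI/5% FBS. Exposure: 48 h at 37 °C following 2 h pre-incubation. Read: CellTiter-Glo luminescence; fitted concentration-response, curve class assigned.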
DT40 TDP1 no CPT: qHTS for Inhibitors of human tyrosyl-DNA phosphodiesterase 1 (TDP1): qHTS in cells in absence of CPT. DT40 Tdp1-/- hTDP1 cells, no CPT, ATP luminescence, 48 h. Potency, µM (top dose mostly 46.2 µM), inactives show at the top dose activity change, negative = growth inhibition, most hits filed as inhibitors. 420,000 compounds, 15% hits. AID 686978, 2013; note: potency is the fitted concentration of half-maximal effect; nearly all actives have a fitted effect of over 55% in size
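Chicken DT40 Tdp1-/- cells complemented with human TDP1, screened without camptothecin (DMSO vehicle only), 400 cells/well. Compounds pin-transferred, cells incubated at 37 °C for at least 48 hr. Growth read as ATP-dependent luminescence (CellTiter-Glo, 30 min at RT).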
TDP1 cell CPT: growth inhibition of DT40 Tdp1-/-;hTDP1 cells with camptothecin (screen for TDP1 inhibitors); 420,000 compounds, 12% hits; Potency, µM (titrated, usually from 46.2 µM), for inactives: top-dose activity change, negative = growth inhibition, most hits filed as inhibitors; chicken DT40 Tdp1-/-;hTDP1 cells + 20 nM CPT, ATP luminescence, 48 h; note: potency is the fitted concentration of half-maximal effect; nearly all actives have a fitted effect of over 55% in size
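Chicken DT40 Tdp1-/- cells stably complemented with human TDP1 were seeded at 400 cells/well in medium containing 20 nM camptothecin, exposed to pin-transferred compounds, and grown at 37 °C for at least 48 hr. Viability was read as ATP luminescence.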
ELG1 repair inh: ELG1-dependent DNA repair inhibition | HEK293T ELG1-luciferase reporter, luminescence, 16 h; DNA damage induced by 5-fluorouridine | 330,000 compounds, 2.3% hits | Potency, µM (highest dose often 46.1 µM), inactives show top-dose activity change, negative = inhibition, actives largely listed as inhibitors; note: potency is the fitted concentration of half-maximal effect; nearly all actives have a fitted effect of over 55% in size
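Cells (2,000 per well) received 5-fluorouridine plus test compound or DMSO and were incubated 16 hr at 37 °C, 5% CO2. Luciferase activity was read by luminescence 30 min after ONE-Glo addition; signal suppression marked inhibition of damage-induced ELG1 function.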
HT1080-NT tox: kills 2HG-producing HT-1080-NT fibrosarcoma cells; HT-1080-NT fibrosarcoma viability, CellTiter-Glo ATP luminescence, 48 h; Potency, µM (series often up to 46.1 µM), inactives show at the highest dose activity, negative = less viability, actives largely listed as cytotoxic; 360,000 compounds, 1.6% hits; AID 686970;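 note: NT is the 2HG producing partner of a matched IDH1 knockdown line; potency is the fitted concentration of half-maximal effect; 0% = DMSO-treated cells and -100% = media-only wells without cells; nearly all actives have a fitted effect of over 55% in size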
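HT-1080-NT; 750 cells/well; 5% FBS RPMI; 48 h compound, 37 degrees C; CellTiter-Glo luminescence; curve fitting and curve-class assignment.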
IL1B secr inh: inhibitors of inflammasome signaling (IL-1 beta secretion). THP-1 LPS/ATP IL-1B secretion, AlphaLISA, 16 h; active compounds read low. activity change, % at 57.5 µM. 360,000 compounds, 4.7% hits. AID 743279; in the data active = activity change below about -50%; inconclusive = mostly about -30% to -49%
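Secreted IL-1B measured by AlphaLISA bead assay after 16 h compound exposure of THP-1 cells; compounds (final up to 57.5 uM) added 1 h before LPS (250 ng/mL) and ATP (1.25 mM) stimulation; lower signal means less secretion.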
* marks the source's active call; other numbers are inactive results; ? = inconclusive; nt = not tested or not shown; [ ] = dose if it differs, or a comment. Unless noted, calls come from the whole dose curve; as a rule, active = well fitted curve in the direction sought with a large enough effect; inconclusive = small, poorly fitted or top-dose-only effect, or another doubt; inactive = no such curve, though single readings can be large; an effect the other way counts as inactive or inconclusive. Unless noted, % is set by controls: 0 for no effect and ±100 for the full control effect.

SMILES | HT1080 IDH1KD tx | DT40 TDP1 no CPT | TDP1 cell CPT | ELG1 repair inh | HT1080-NT tox | IL1B secr inh
CCOc1ccc2cc(/C=C/C(=O)c3ccco3)c(Cl)nc2c1 | 8.9% | 20.6µM* | ? | ? | -18.2% | ?
O=C(CN(Cc1ccccc1F)C(=O)c1csnn1)NCc1ccc2c(c1)OCO2 | 2.3% | -23.9% | 2.2% | 12.1% | 8.9% | 2.8
O=C(Cn1c(=O)n(Cc2nc(-c3ccccc3)no2)c(=O)c2cc3c(cc21)OCO3)Nc1cccc(C(F)(F)F)c1 | nt | 9.2µM* | 13µM* | nt | nt | nt
Cc1nc(N2CCCC2)ncc1C(=O)NCc1cccc(Cl)c1 | nt | -4.6% | -25.4% | nt | nt | nt
CCn1c(O)c(N=N)c2ccccc21 | 0.0% | 4.1% | 20.4% | ? | 4.7% | -5.6
O=C(/C=C/c1ccccn1)NCC1Cc2cccc(-c3ncccn3)c2O1 (stereo not drawn) | nt | -12.0% | 2.3% | nt | nt | nt
CCCC12CN3CC(CCC)(CN(C1)C3c1ccc(OC(C)C)cc1)C2=O (stereo not drawn) | nt | 16.4µM* | ? | nt | nt | nt
COc1cc(C(=O)N2CCCC(C)(C(=O)NS(=O)(=O)C3CC3)C2)cc(OC)c1OC (stereo not drawn) | 11.9% | 0.92µM* | 1.64µM* | nt | 19.3% | -16.4
COC(=O)/C=C1\OC(c2ccccc2)c2ccccc21 (stereo not drawn) | -1.8% | ? | ? | nt | -2.8% | 98.3
Cn1c(Oc2ccccc2NCc2cc(Br)ccc2O)cc(=O)n(C)c1=O | ? | 23.1µM* | 18.4µM* | ? | ? | 9.3
O=C(NCCN1CCOCC1)c1cnn(-c2nccc(-c3ccccc3C(F)(F)F)n2)c1C1CC1 | nt | -12.6% | 6.3% | nt | nt | nt
CCC1(C)Cc2c(sc3nc(SC)[nH]c(=S)c23)CO1 (stereo not drawn) | -25.6% | ? | -3.5% | -5.4% | ? | 31.6
CC(C)(C)NC(=S)NC(=O)C12CC3CCC(CC(C3)C1)C2 | 12.4% | ? | ? | 14.2% | 2.6% | -3.4
Cc1cccn2cc(COc3ccc(-c4ccccc4)cc3)nc12 | 18.4µM* | 11.6µM* | -20.3% | ? | ? | -18.1
COc1ccc(NC(=O)c2ccco2)cc1NC(=O)c1cc(Br)ccc1Cl | nt | 20.6µM* | -27.7% | nt | nt | nt
Nc1nonc1-c1nc2ccccc2n1Cc1cccc(Cl)c1 | nt | 9.5% | -5.9% | nt | nt | nt
CCCCN(CC)Cc1ccc(CNC(=O)Nc2ccc(Cl)cc2)o1 | ? | 5.8µM* | 3.26µM* | -15.5% | ? | -62.0*
Cc1cccc(OCC(=O)N/N=C\c2cn(C)c3ccccc23)c1 | -4.3% | ? | 19.0% | 5.8µM* | -8.8% | -1.6
CN(C)CCCN(C(=O)c1ccco1)c1nc(-c2ccc(Cl)cc2)cs1 | -6.3% | ? | ? | 6.2% | -21.3% | -53.7*
CCCn1c(SCC(=O)N2CC(=O)Nc3ccccc32)nc2ccccc21 | -4.4% | ? | 6.4% | -3.7% | -8.5% | 5.2
COc1ccc(Nc2c(-c3cccc(OC)c3)nc3nc(C)cc(C)n23)cc1 | 7.8% | 20.6µM* | ? | nt | 15.6% | 15.9
CCOC(=O)C1=CC[C@@H](c2ccc(OC)cc2)N(S(=O)(=O)c2ccc(C)cc2)[C@H]1CC | ? | 18.4µM* | 14.6µM* | nt | -5.2% | -6.8
CCOC(=O)c1c(NC(=O)CSc2cn(CCNC(=O)c3ccccc3OC)c3ccccc23)sc2c1CCCC2 | nt | 23.1µM* | ? | nt | nt | nt
COc1ccc(-c2c(-c3ccccc3)c(C(=O)C(=O)NCCCN(C)C)n3ccc4cc(OC)c(OC)cc4c23)cc1OC | ? | 18.4µM* | 3.26µM* | -9.6% | ? | -27.7
COc1ccccc1C1=CC(=O)C[C@H](c2ccc3c(c2)OCO3)C1 | ? | 18.4µM* | 16.4µM* | 0.0% | ? | -5.0
SMILES | HT1080 IDH1KD tx | DT40 TDP1 no CPT | TDP1 cell CPT | ELG1 repair inh | HT1080-NT tox | IL1B secr inh
O=C(Nc1ccc(N2CCOCC2)c(Cl)c1)c1ccco1 | 6.7% | ? | -1.0% | ? | 11.1% | ?
N=c1c(-c2nc3ccccc3[nH]2)cc(C(=O)c2cccs2)nn1-c1ccccc1 | 7.9% | 23.1µM* | 29.1µM* | ? | 3.6% | -27.0
Cc1ccc(-c2cc(NC(=O)c3cccc(C)c3)on2)cc1 | nt | -26.2% | -21.3% | nt | nt | nt
O=C(COC(=O)/C=C/c1ccccc1)NNC(=O)c1ccc([N+](=O)[O-])cc1 | 1.7% | -1.9% | 1.3% | 6.9% | 4.9% | -2.1
Cc1ccc(S(=O)(=O)NCc2ccc(C(=O)N3CCc4ccccc4C3)cc2)cc1 | 17.0% | 29.1µM* | ? | ? | 1.6% | -22.8
COc1cccc(-c2nc3nc(C)cc(C)n3c2NCc2ccccc2)c1 | -2.1% | 11.6µM* | ? | nt | -3.4% | 11.9
Cc1c(C(=O)Nc2ccc(C(C)C)cc2)sc2nc3n(c(=O)c12)CCC3 | nt | 20.6µM* | 16.4µM* | nt | nt | nt
CC1=C(C(=O)N2CCN(c3cccc(C)c3C)CC2)C2(CCCCC2)OC1=O | nt | 20.6µM* | 20.6µM* | nt | nt | nt
O=C(NCc1cccc(Cl)c1)NCc1cccc(Cl)c1 | -15.9% | -5.1% | -5.6% | ? | -6.2% | -8.9
CC(=O)Nc1cccc(NC(=O)c2ccco2)c1 | -12.0% | 12.4% | -9.0% | 1.5% | -4.0% | 26.4
Cc1cc(C(=O)NNc2ccc(Cl)cc2)no1 | 2.59µM* | ? | 10.1% | ? | 2.31µM* | 4.5
CCCNC(=O)c1cccc(S(=O)(=O)N2CC3(C)CC2CC(C)(C)C3)c1 (stereo not drawn) | -13.3% | ? | ? | -0.1% | -7.9% | 1.8
COc1ccccc1-c1ccnc(-n2ncc(C(=O)N3CCCCC3c3cccnc3)c2C)n1 (stereo not drawn) | nt | -12.7% | 12.6%[9.04 µM] | nt | nt | nt
COC(=O)N1CCC[C@@]2(CCN(C(=O)Nc3ccc(OC)cc3)C2)C1 | nt | 11.7% | 10.5% | nt | nt | nt
COC(=O)C1=C(N)OC2=C(C(=O)CC(C)(C)C2)C1c1cc2c(cc1Cl)OCO2 (stereo not drawn) | 0.3% | -5.4% | 28.4% | -5.5% | -5.5% | -3.0
O=C(NC1CCCCC1)C1c2ccccc2OCC(=O)N1Cc1cccnc1 (stereo not drawn) | 11.9% | 0.9% | 2.5% | nt | 10.8% | 6.4
